Reference: ChEMBL document CHEMBL3988442, “University of Dundee, Small-Polar-MMV Screening Library” (2021)
About 13,000 (27%) of roughly 48,000 compounds showed an effect of 50% or more. The list shows a part of the results.

The compounds below were run on Wolbachia pipientis (assay: Anti-Wolbachia Cell-Based Screen). Details: 5 µM.
Type: functional
Set-up: scale not given: in the data most compounds retested in dose-response had high values
`COC(C(=O)N1CCN(Cc2noc(C)n2)CC1)c1ccccc1` (stereo not given) was tested, and the “Percent Effect” value was -8.523%. In the case of `Cc1ccccc1OCC1CCCN(C(=O)CN(C)C2CCNCC2)C1` (stereo not given), the “Percent Effect” value is reported as 4.855%. In the case of `CCN(CC)CC1CN(Cc2cccc(C#N)c2)Cc2nccn2C1.O=C(O)C(F)(F)F.O=C(O)C(F)(F)F` (stereo not given), the “Percent Effect” value is reported as 268.5%. With `CN1CCOC(CNCCc2ccccn2)C1` (stereo not given) the “Percent Effect” value was -2.338%. In the case of `Cc1cnn(CC2CCCCN2C(=O)c2cccc3c2OCO3)c1` (stereo not given), the “Percent Effect” value is reported as -2.775%. For `COCCC(=O)N1CCC(c2noc3nc(C)cc(C(F)(F)F)c23)CC1`, the “Percent Effect” value was 3.825%. In the case of `COc1cnc(N2CCCN(Cc3ccc(F)cc3)CC2)nc1`, the “Percent Effect” value is reported as 0.06599%. For `O=C(COCc1ccccc1)N1CCCC(n2cncn2)C1` (stereo not given), the “Percent Effect” value was 1.365%. `CN(C)CC1(O)CCN(S(=O)(=O)c2cccc(F)c2)C1` (stereo not given) was tested, and the “Percent Effect” value was 142.4%. In the case of `CCOc1cc2c(cc1C(=O)O)CCC2`, the “Percent Effect” value is reported as -16.22%. In the case of `Cc1cc(OCC(=O)N2CCCC(c3noc(C)n3)C2)no1` (stereo not given), the “Percent Effect” value is reported as 0.3444%. In the case of `O=C(O)C(F)(F)F.O=C(O)C(F)(F)F.c1cncc(OCC2CC3(CCN(CC4CC4)CC3)CO2)c1` (stereo not given), the “Percent Effect” value is reported as -1.816%. In the case of `O=S1(=O)NC(c2ccnc(N3CCCCC3)n2)=Nc2ccccc21`, the “Percent Effect” value is reported as 89.99%. In the case of `CCn1c(C(=O)N2CCN(CC(C)O)CC2)cc2ccccc21` (stereo not given), the “Percent Effect” value is reported as -3.08%. In the case of `CCN(C)Cc1cnc(S(=O)(=O)CC)n1CCOC`, the “Percent Effect” value is reported as 2.274%. With `O=C(NCC1CC1)Nc1cnc2ccc(F)cc2c1O` the “Percent Effect” value was 100.3%. `CC(C)N(C)Cc1cc(=O)n2c(n1)CN(C(=O)c1cnccn1)CCC2` was tested, and the “Percent Effect” value was 114.9%. For `Cc1cccc2c1nc(CCO)n2-c1ccc(C(=O)N2CCCC2)o1`, the “Percent Effect” value was 4.629%. For `CCN(C(=O)c1ccc2nnc(C3CCN(C)C3)n2c1)C(C)C.O=C(O)C(F)(F)F` (stereo not given), the “Percent Effect” value was -13.6%. In the case of `CC(C)CNC(=O)N1CC[C@@H]2CN(Cc3cccnc3)S(=O)(=O)[C@@H]2CC1.O=C(O)C(F)(F)F`, the “Percent Effect” value is reported as 96.93%. In the case of `COCC1c2nnn(C)c2CCN1C(=O)COc1ccccc1OC` (stereo not given), the “Percent Effect” value is reported as 111.7%. With `O=C(Cc1nc(-c2ccncc2)n[nH]1)NCCCN1CCOCC1` the “Percent Effect” value was 108.4%. In the case of `CC(C)Oc1ccc(CN2CCCC(N3CCCC3)C2)cc1CO` (stereo not given), the “Percent Effect” value is reported as -11.2%. In the case of `CCNC(=O)N1CCC2(CC1)CCn1c(C3CC3)cnc12`, the “Percent Effect” value is reported as 0.3432%. With `CC(C)Oc1cc(N2CCC(C(N)=O)CC2)nc(N)n1` the “Percent Effect” value was 11.1%. `CN1CCC2(CC1)CCN(C(=O)c1onc3ccccc13)C2` was tested, and the “Percent Effect” value was 92.75%. In the case of `Cc1cc(NCCS(C)(=O)=O)nc2ccccc12`, the “Percent Effect” value is reported as 2.58%. With `O=C(O)C1(Oc2ccc3ccccc3c2)CCN(c2ncccn2)CC1` the “Percent Effect” value was -9.781%. In the case of `Cl.O=C(Nc1ccccn1)c1cncc(C2CCNCC2)n1`, the “Percent Effect” value is reported as 82.75%. For `O=C(NC1(C(=O)O)CCCC1)C1Cc2cc(F)ccc2O1` (stereo not given), the “Percent Effect” value was -1.866%. `Cc1ncsc1CCC(=O)NCc1cc2n(n1)CCN(C(=O)N(C)C)C2` was tested, and the “Percent Effect” value was -5.05%. `CN(C)C[C@@H]1CN(C(=O)Cc2ccc3ccccc3c2)C[C@@H]1CO` was tested, and the “Percent Effect” value was -10.12%. `CCOCc1ccccc1NC(=O)NCC(c1cnn(C)c1)N(C)C` (stereo not given) was tested, and the “Percent Effect” value was -8.458%. With `CCc1cnc(N2CC[C@@H]3CN(C(C)=O)CCO[C@@H]3C2)nc1` the “Percent Effect” value was 6.886%. With `CC(C)c1nn(C)c(N(C)C)c1CNCCC(=O)NC1CCCCC1` the “Percent Effect” value was 102.1%. For `CCOCc1nnc(NCc2cccnc2)o1`, the “Percent Effect” value was -1.439%. `Cc1cnn(CCNCC(=O)Nc2ccc(Cl)cn2)c1` was tested, and the “Percent Effect” value was 6.715%. For `CCS(=O)(=O)N1CCC2(CC1)CC1(CCN(CCOC)CC1)C(=O)N2C.O=C(O)C(F)(F)F`, the “Percent Effect” value was -5.19%. With `Fc1cc(Oc2ccc(C(F)(F)F)cn2)cc(F)c1CN1CCCC1` the “Percent Effect” value was -0.6803%. In the case of `Cc1nccn1-c1cc(CNC(=O)C2CCC(=O)NC2)ccn1` (stereo not given), the “Percent Effect” value is reported as -12.56%. In the case of `CO[C@H]1CN(C(=O)c2ccc3oc(C)cc3c2)C[C@@]12CCCO2`, the “Percent Effect” value is reported as 96.35%. In the case of `O=C(CNC(=O)c1ccc(Cl)cc1)Nc1nccs1`, the “Percent Effect” value is reported as 62.52%. In the case of `O=C(NCC(F)(F)F)NC1CCCc2c1cnn2CCO` (stereo not given), the “Percent Effect” value is reported as 2.681%. `CC1COCCN1Cc1nc(-c2cccs2)no1` (stereo not given) was tested, and the “Percent Effect” value was 6.189%. For `C[C@@H]1CN(C(=O)CCN2CCCC2)CC[C@@]1(O)C1CCOCC1`, the “Percent Effect” value was 18.72%. In the case of `CN(C)CC(=O)N1CCC2(CC1)COC(COc1ccccn1)C2.O=C(O)C(F)(F)F.O=C(O)C(F)(F)F` (stereo not given), the “Percent Effect” value is reported as 11.11%. In the case of `O=C(NCC1CCCO1)c1nc2c(s1)CCCN2c1ncccn1` (stereo not given), the “Percent Effect” value is reported as 95.9%. `CC(C)c1cc(C(=O)N2CCN(CC3CC3)[C@@H]3CS(=O)(=O)C[C@@H]32)no1` was tested, and the “Percent Effect” value was 5.38%. With `Cc1cnc(-c2nc(O)c3c(n2)CN(C(=O)C2CCCC2)CC3)cn1` the “Percent Effect” value was 133.6%. With `COC(C)c1cccc(NCc2cccc(O)c2)c1` (stereo not given) the “Percent Effect” value was 1.439%. In the case of `CC(C)N(C)Cc1cc(=O)n2c(n1)CN(S(=O)(=O)C1CC1)CCC2.O=C(O)C(F)(F)F`, the “Percent Effect” value is reported as 109.3%. `COc1c(C2CCCN2C(=O)c2cnn(C)c2C2CC2)c(C)nn1C` (stereo not given) was tested, and the “Percent Effect” value was -4.592%. `O=S(=O)(Nc1ccc(N2CCOCC2)cc1)c1cccc(F)c1` was tested, and the “Percent Effect” value was 2.423%. `CC(C)(C)C(=O)N1CC(=O)N(Cc2ccco2)CC(O)C1` (stereo not given) was tested, and the “Percent Effect” value was 96.28%. `CC(CNC(=O)N1CCN(Cc2ccon2)CC1)Cc1cccs1` (stereo not given) was tested, and the “Percent Effect” value was -18.64%. For `Cc1cc(CN(C)C(=O)CN2CC3(CCNCC3)OC2=O)no1`, the “Percent Effect” value was -10.43%. With `Cn1cnc2cc(C(=O)N3CCC(c4ccccc4C(=O)O)C3)cnc21` (stereo not given) the “Percent Effect” value was 0.5169%. `CN(C)C(C(=O)N1CCN(S(N)(=O)=O)CC1)c1ccccc1F` (stereo not given) was tested, and the “Percent Effect” value was -29.81%. For `Cc1csc(CN(C)C(=O)Nc2cc(F)cc(N3CCCC3)c2)n1`, the “Percent Effect” value was 1.916%. For `CCNC(=O)COc1ccccc1N1CCCC(C)C1` (stereo not given), the “Percent Effect” value was -0.1998%. In the case of `CN(C)C(=O)N1CCC2(CC(=O)N(c3ccc4c(c3)OCO4)C2)C1` (stereo not given), the “Percent Effect” value is reported as 3.437%. `CN(CCO)C[C@@H]1CN(Cc2ccccc2C#N)C[C@@H]1CO` was tested, and the “Percent Effect” value was 5.341%. `CCS(=O)(=O)Nc1ccc2c(c1)C1(CCOCC1)CN2C.O=C(O)C(F)(F)F` was tested, and the “Percent Effect” value was 89.45%. With `Cc1cc(=O)n2nc(Oc3cccc(I)c3)sc2n1` the “Percent Effect” value was 98.58%. For `O=c1n(CCNCc2ccc(-c3ccccc3)cc2)nc2ccccn12`, the “Percent Effect” value was 92.23%. For `CCC(=O)N(CC)C(c1cccnc1)c1ccc2c(c1)CCO2` (stereo not given), the “Percent Effect” value was -9.514%. In the case of `Cn1cc(CN2CCCN(C(=O)c3cc(Cl)cn3C)CC2)cn1`, the “Percent Effect” value is reported as -17.2%. With `CC(NCC(=O)N1CCc2sccc2C1)c1ccccc1F` (stereo not given) the “Percent Effect” value was 93.75%. `Cc1nonc1N1CCN(Cc2nc(CC3CC3)no2)CC1` was tested, and the “Percent Effect” value was -9.131%. `COc1ccc(C(C)N(C)Cc2c(C(C)C)[nH]c3ncccc23)cc1` (stereo not given) was tested, and the “Percent Effect” value was 47.71%. `CCSc1nc(N)c(NC(=O)c2ccc(OC)c(OC)c2)c(=O)[nH]1` was tested, and the “Percent Effect” value was -7.588%. For `COCCn1ccnc1C1CCCN(C(=O)c2cccnc2SC)C1` (stereo not given), the “Percent Effect” value was -0.1241%. `COc1ccc(C(=O)N(C)Cc2cc(C)on2)c(OC)c1` was tested, and the “Percent Effect” value was -3.822%. With `CC(C)(C)C(=O)N1CCC2(COCc3cnc(N4CCOCC4)nc32)C1` (stereo not given) the “Percent Effect” value was -4.302%. With `CC(C)C1CN(C(=O)c2ccccc2)CCS1` (stereo not given) the “Percent Effect” value was -3.784%. For `Cc1ccccc1C1CCN(CCNC(=O)CS(C)(=O)=O)C1` (stereo not given), the “Percent Effect” value was -1.802%. With `O=C(O)c1cc(-c2ccncc2)cc(S(=O)(=O)N2CCSCC2)c1` the “Percent Effect” value was -4.815%. `CNS(=O)(=O)CCn1cc(-c2ccc(NC(C)=O)cc2)nn1` was tested, and the “Percent Effect” value was -17.97%. With `O=C(Nc1ccccc1)C1CCN(C(=O)COc2ccccc2F)CC1` the “Percent Effect” value was 17.88%. `Cn1nccc1-c1ccc2nc(C3CCNCC3)nn2c1` was tested, and the “Percent Effect” value was 98.45%. With `O=C(NCC1CCCO1)c1coc(Cn2cnc3ccccc32)n1` (stereo not given) the “Percent Effect” value was 1.583%. In the case of `CCCc1n[nH]c(C2CN(C(=O)c3ccc4c(c3)COC4)CCO2)n1` (stereo not given), the “Percent Effect” value is reported as 124.9%. In the case of `Cc1nn(C)c(Cl)c1C1CCCN1C(=O)c1cc(C2CC2)on1` (stereo not given), the “Percent Effect” value is reported as 102.8%. With `CCNc1cc2c(nn1)CCN(C(=O)Cc1ccc3c(c1)CCO3)C2` the “Percent Effect” value was -18.57%. With `Cn1cc(CN2CCCC3(CCN(C(=O)c4ccoc4)C3)C2)cn1` (stereo not given) the “Percent Effect” value was -4.278%. With `CC(C)Nc1ncc(-c2ccncc2)c([C@@H]2CCCO2)n1` the “Percent Effect” value was 174%. With `CCc1ncc(C(=O)NCCn2c(C)cc(C)nc2=O)cn1` the “Percent Effect” value was 5.273%. For `CC(C)(C)C(=O)c1ccsc1NC(=O)CCNC(=O)c1ccco1`, the “Percent Effect” value was -2.755%. With `COCC(C)NC(=O)c1cncc(Br)c1` (stereo not given) the “Percent Effect” value was 15.5%. For `CCc1nc(-c2noc3ccc(C(=O)NCCN(C)C)cc23)co1`, the “Percent Effect” value was -6.651%. With `O=C(Nc1ccccc1)c1cccc(S(=O)(=O)NC[C@@H]2C[C@H](F)CN2)c1` the “Percent Effect” value was 3.3%. For `Cc1cnn(CC2CCCCN2C(=O)c2sccc2C#N)c1` (stereo not given), the “Percent Effect” value was -11.17%. `CCCSc1ncc(Cl)c(C(=O)NC(CCSC)C(=O)O)n1` (stereo not given) was tested, and the “Percent Effect” value was 125.3%. For `COCCC1COC2(CCN(C(=O)C3CCC3)CC2)C1` (stereo not given), the “Percent Effect” value was -7.726%. For `Cc1cccc(CN2CC3(CCN(C(=O)N(C)C)CC3)OCC2=O)n1.O=C(O)C(F)(F)F`, the “Percent Effect” value was 105.7%.
